Laboratory results from ChEMBL document CHEMBL3988442, “University of Dundee, Small-Polar-MMV Screening Library” (2021).
Out of some 48,000 compounds screened, about 13,000 (27%) showed an effect of 50% or more. The list shows a part of the results.

Test system: Wolbachia pipientis
Experiment: Anti-Wolbachia Cell-Based Screen
Format: functional
Set-up: scale not given: in the data most compounds retested in dose-response had high values
Details: 5 µM

SMILES | Percent Effect [%]
CCNc1ncc(CN2C[C@H]3CC[C@@H]2CN(C(=O)C2CCC2)C3)cn1 | -9.372
CC(=O)N1CCCC1c1nccnc1Nc1ncccn1 (centres undefined) | 114.6
CCCc1cc(C(=O)N2CCC3(CCCNC3=O)C2)cs1 (centres undefined) | 9.333
CCc1nc(N2CCCC(CO)(CCOC)C2)ncc1C (centres undefined) | 2.131
CS(=O)(=O)N1CCC2(CC1)CN(CC1CCOC1)c1ccccc12.O=C(O)C(F)(F)F (centres undefined) | 90.82
Cn1cc(CN2CCC(F)(F)C3(CCN(c4cnccn4)C3)C2)cn1.O=C(O)C(F)(F)F.O=C(O)C(F)(F)F (centres undefined) | -4.979
Cc1ccc(CC(=O)N2CCCn3nnc(Cn4cccn4)c3C2)cc1 | -8.474
COc1cc(OC)cc(-c2cccc3c2OC(CN)C3)c1 (centres undefined) | 2.272
O=C1NC(c2ccccc2)=N[C@@]12CC[C@@H]1CN(Cc3ccoc3)C[C@@H]12 | -8.675
Cc1cnc(CNC(=O)c2cc3c(s2)CCN3S(C)(=O)=O)cn1 | -3.088
CN(CCCOc1ccccc1)C(=O)c1csc(-c2nnc[nH]2)n1 | 111.9
O=C(CCOc1ccccc1)NS(=O)(=O)Cc1ccccc1 | -5.15
COCCN1C(=O)CC[C@]12CC[C@@H](NCc1nccs1)CC2.O=C(O)C(F)(F)F | -1.329
Cc1ccc(C(C(=O)N2CCN(C(=O)c3ccc[nH]3)CC2)N(C)C)cc1 (centres undefined) | 1.987
CC(CCO)Nc1cccc(C(F)(F)F)n1 (centres undefined) | -9.729
CCCN(C)S(=O)(=O)NC(=O)c1ccc(CC)o1 | 14.97
CN1CCN(Cc2cnc3n2CCN(C(=O)c2ccncc2)C3)CC1 | 9.234
OCCN1CCC(CNCc2cn(-c3ccccc3)nn2)CC1 | 3.58
CCOCc1cccc(NC(=O)C2COCCO2)c1 (centres undefined) | 8.112
O=C(c1ccoc1)N1CCn2cnc(COCC3CC3)c2C1 | -6.66
COCC(=O)N1C[C@H]2CN(Cc3csc(C)n3)C(=O)[C@H]2C1.O=C(O)C(F)(F)F | -18.32
CC(=O)N1CCCC(C(=O)Nc2ccccc2Cc2ccccc2)C1 (centres undefined) | 4.475
CN(C)C(=O)N1CC(=O)NCC12CCN(C(=O)c1ccco1)C2 (centres undefined) | -32.82
CCCc1nc(C)c(CNc2nc(C)nc3onc(C)c23)s1 | 18.49
Cn1cnc2c1CCN(Cc1cccc(OCC(N)=O)c1)C2 | -0.9151
Cc1ccccc1-c1noc(CNc2ccc(F)cc2OCCO)n1 | 17.52

SMILES | Percent Effect [%]
CCN(C)C(=O)c1cnc(-c2noc3cc(N4CCCCC4)ccc23)s1 | -13.96
Cc1cc(C(=O)N2C[C@H]3CC[C@@H]2CN(Cc2ccccn2)C3)nc(C)n1 | -8.906
c1cnc(N2CCCC(c3n[nH]c4ncccc34)C2)nc1 (centres undefined) | 152.2
Cc1ccnc(NCCNC(=O)c2ccccc2NCC(=O)O)c1 | -16.08
O=C(Nc1ccc(F)cc1)N1C[C@H]2CC[C@@H]1CN(Cc1cccnc1)C2 | -11.36
Cc1ccc(Cl)cc1NS(=O)(=O)c1cc(C(N)=O)n(C)c1 | -91.07
COC1CN(CCO)S(=O)(=O)c2ccccc21 (centres undefined) | 103.3
Cc1nc(C)c(COc2ccc(N(C)S(C)(=O)=O)cc2)s1 | -26.99
CCN1CC(C(=O)NCCOc2ccc3c(c2)OCO3)CC1=O (centres undefined) | 101.2
CN(C)Cc1cc(C2CCN(C(=O)C3CC34CCC4)CC2)nn1C.Cl (centres undefined) | 106.1
CC(C)n1nc2c(cc1=O)CN(Cc1nc(-c3ccco3)no1)CC2 | -11.95
Cc1cnn(CC2CCCCN2C(=O)c2ccc3[nH]cnc3c2)c1 (centres undefined) | 112.2
C[C@H]1C(=O)NC[C@H]2CN(CCc3ccccc3)C[C@H]21.O=C(O)C(F)(F)F | 113.2
CN(C)C(=O)N1CC[C@@H](O)[C@@H]1Cc1cnn(C)c1 | 3.844
O=C1CN(Cc2ccc3ccccc3n2)CCN1C1CCCC1 | 128.2
Cc1cccc(NC(=O)CCNCc2c(C)nn(C)c2N(C)C)n1 | -6.985
CC(C)Cc1noc(CNc2cc3c(cc2Cl)OCCCO3)n1 | 11.73
O=C(NC1CCCNC1)c1cc(COc2cccc(C(F)(F)F)c2)[nH]n1 (centres undefined) | 2.713
CCCn1ncc(CN2C[C@@H]3CCCN3C[C@@H]2Cc2ccccc2)c1C | 119.2
Cc1nc(CN2CCN(C3CCOC3)Cc3cccnc32)cs1.O=C(O)C(F)(F)F.O=C(O)C(F)(F)F.O=C(O)C(F)(F)F (centres undefined) | -13.84
CN1CCN(CC2CC2)C(=O)c2cnc(N3CCOCC3)nc21 | 128
CS(=O)(=O)c1nccn1Cc1ccc(OC(F)F)cc1 | -0.8084
Cc1ccc([C@H]2CN(C(C)C)C[C@@H]2NS(=O)(=O)N2CCOCC2)o1 | -9.511
CCOc1ccc(CC(=O)N2CCN(c3nccn3C)CC2)cc1.Cl | -3.351
COc1cccc(CN2CCCC3(CCN(C(=O)N4CCCC4)C3)C2)c1.O=C(O)C(F)(F)F (centres undefined) | 81.34
Cc1noc(C[C@@H]2COC[C@H]3CN(S(C)(=O)=O)C[C@@H]23)n1 | -1.05

SMILES | Percent Effect [%]
Cc1cc2c(=O)n3c(nc2s1)CCN(Cc1cnc(C)n1C)CC3.Cl | 108.4
Cc1nc(C2CCCN(C(=O)CN3CCCNC3=O)C2)sc1C (centres undefined) | 6.53
CCOC1CCCN(C(=O)c2cnc3c(cnn3C3CCCC3)c2)C1 (centres undefined) | -8.504
Cc1c(I)cccc1C(=O)NCc1ncc[nH]1 | -7.865
CC(=O)N1CC[C@H]2NC(=O)N(Cc3ccccc3)C(=O)[C@H]21 | 6.922
CCN(CC(=O)NC(C)(C)C)Cc1cccc2c1OCCO2 | -0.7065
Cc1nn2c(NCC(N)=O)cc(-c3ccccc3)nc2c1C | 1.327
O=C(O)C(F)(F)F.O=C(O)C(F)(F)F.c1cncc(COCc2n[nH]c3c2CN(Cc2ccco2)C3)c1 | 1.979
CS(=O)(=O)N1CCCC1c1ccnc2nccn12 (centres undefined) | 122.4
O=C(O)C(F)(F)F.O=C(O)C(F)(F)F.O=C1[C@@H]2CCN(Cc3ccccn3)C[C@@H]2OCCN1c1ccccc1 | 5.214
c1cnc(-c2cnc(N3CCSCC3)nc2C2CCCO2)cn1 (centres undefined) | -3.576
Cc1cccc(NC(=O)NCC2(N3CCOCC3)CCSC2)c1 (centres undefined) | 9.501
COc1c(CNCC(c2cccc(F)c2)N(C)C)c(C(C)C)nn1C (centres undefined) | 10
CN(CC(=O)N1CCN(c2ncccn2)CC1)c1ccc(Cl)cn1 | -31.13
Cl.Cl.c1ccc(NCc2cn3c(n2)CNCC3)nc1 | 6.135
COc1nccnc1N1CCN(Cc2ccc(F)cc2)C(=O)C1 | -14.02
CN1CCC(c2nccnc2Nc2cnccn2)CC1 | 94.48
Cn1ncc2c1CCCC2NCc1ccc(OCc2cccnc2)cc1 (centres undefined) | 102.9
CC(CO)NC(=O)Nc1ccc(CC#N)cc1 (centres undefined) | -17.07
Cc1ccc(CNC(=O)c2ccc(CNS(C)(=O)=O)o2)cc1F | 2.956
Cc1ccc(C(=O)NCc2ccc(N3CCNC(=O)C3)c(F)c2)cc1 | -3.953
O=C(CCn1ccccc1=O)N1CCN(Cc2cccc(Cl)c2)CC1 | -6.995
Cc1ccc([C@@H]2CN(S(=O)(=O)C(C)C)C[C@H]2N(C)C)cc1 | 4.129
CCC1=N[C@@]2(CC[C@@H]3CN(C(=O)NCC(C)C)C[C@@H]32)C(=O)N1CCOC | 5.071
COCCn1ccnc1C1CCN(c2cccc(C(=O)O)n2)CC1 | -10.3
CN(C)c1ccc(-c2nnc([C@H]3CCN(C4CCCCC4)C3)o2)cc1 | -10.19

SMILES | Percent Effect [%]
CC(C)NC(=O)N(Cc1cc(O)nc2ccccc12)C(C)C | 134.4
O=C(O)C(F)(F)F.O=C(O)C(F)(F)F.O=C1COC2(CCN(Cc3ccncc3)CC2)CN1c1ccccc1 | 106.6
Cn1cccc1C(=O)N1CC[C@H]2[C@H]1CCN2CC1CC1.O=C(O)C(F)(F)F | 2.648
O=C(c1cccs1)N1C[C@H]2CC[C@@]3(N=C(c4ccccc4)NC3=O)[C@H]2C1 | 7.494
COCCN1CCC(CNC(=O)C2(NC(C)=O)CCCCC2)CC1 | 17.17
O=S(=O)(NCCNc1cc(-n2cccc2)ncn1)c1cccs1 | 9.931
O=C(NC1CC1)c1cc(NC(=O)N2CCCC2)ccc1Cl | -51.77
Cn1cc(C(=O)N2CCCC(c3ncc[nH]3)C2)cn1 (centres undefined) | -9.118
Cc1nccn1CCCN1CCCC(c2ccccc2)C1 (centres undefined) | 96.96
Cc1ccc(-c2csc(N)c2C#N)cc1 | -4.785
CN(C)CC1CN(c2ncnc3[nH]ccc23)CCO1 (centres undefined) | 4.502
COc1ccccc1OC1CCN(C(=O)CCCN2CCOCC2)CC1 | 10.26
CC(C)c1noc(CCC(=O)Nc2cc(C(F)(F)F)c[nH]c2=O)n1 | -36.07
COc1ccc2c(c1)nc1n2[C@@H](CNC(=O)c2cccnc2)COC1 | -6.986
CCn1cc2c(n1)C(COCC1CC1)CN(C(=O)c1cnoc1C)C2 (centres undefined) | -6.391
CCC(C)(C)NC(=O)c1ncn2c1CN(C)S(=O)(=O)c1ccccc1-2.O=C(O)C(F)(F)F | 117.1
Cc1cc(CN(C)C(=O)Nc2cnc3c(c2)c(C)nn3C)no1 | 2.843
COc1cc(N2CCC(c3nccn3Cc3ccccc3)CC2)ncn1 | -9.757
C1CCN(CCOC2CCNCC2)C1 | -3.216
CCc1ccc(C2CC(=O)Nc3cc(NS(C)(=O)=O)ccc32)o1 (centres undefined) | 85.79
C[C@@H]1CN(Cc2cccc(F)c2)C[C@]12CCN(Cc1cccnc1)C2=O.O=C(O)C(F)(F)F.O=C(O)C(F)(F)F | 107.3441
Cn1cc(C(=O)Nc2ccc(CC(=O)NC3CC3)cc2)nn1 | -0.7616
CCCNC(=O)CCNC(=O)Cc1nc(-c2ccco2)oc1C | -2.58
CC(C)N1CCn2c(nc3cc(C(N)=O)ccc32)C1 | 42.97
c1ccc(-c2ncc(CN3CCCCC3CCn3cccn3)cn2)nc1 (centres undefined) | -35.25
CS(=O)(=O)NCc1cncc2c1CCN(C(=O)c1ccccn1)C2 | 100.5
